Compounds with a hit are over-represented: about 3.1% of the library has one in this group of screens.
HIV Env fusion – inhibitors of HIV-1 Env-driven cell-cell fusion, primary screen, HeLa-JRFL effector, CEM21 target cells, luciferase. inhibition, % at 12.3 µM. 1.1% of 360,000 active;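 active = mean replicate inhibition score of at least 50 and every replicate individually at or above 50; inconclusive = only one of the two criteria met; inactive = mean below 50 and not all replicates reaching 50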;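 also: 0% = plate neutral controls and 100% = maraviroc near 300 nM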
C2C12 statin – suppressors of statin myotoxicity in C2C12 myotubes, primary screen, cell-based, single point, plate reader | C2C12 myotubes + simvastatin, ATP luminescence, 48 h; scaled: DMSO 0, geranylgeraniol control 100 | 0.78% of 330,000 active | rescue of ATP level, % at 7.49 µM | AID 602340, 2012;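 active = mean ATP rescue above about 67%, or every replicate alone reaching that limit, limit read from the data, passing the limit was not always enough; inconclusive = no clear call, values can overlap the other calls; inactive = mean under the limit and some replicate under it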;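 also: myotubes were challenged with 10 µM simvastatin during compound exposure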
PAX8 reporter – inhibitors of PAX8-driven TPO luciferase reporter, primary screen, RMG-I cells, single concentration; SteadyGlo, 24 h; inhibition, % at 12.6 µM; 1.2% of 360,000 active; AID 652154, 2013;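 active = mean replicate inhibition at least 60% with every replicate also reaching 60%; inconclusive = only one of the two criteria is met; inactive = mean below 60% and not all replicates reaching 60%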;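 also: luciferase light reporting Pax8 driven TPO promoter activity; plate controls were median of neutral control wells for no effect and mitoxantrone controls for full effect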
miR-122 sensor – miR-122 Renilla sensor signal increase in Huh7, primary screen, miR-122 inhibitor project, cell-based, single point, plate reader; Huh7 miR-122 Renilla luciferase sensor, 48 h; neutral wells = 0, positive control = 100; activation (reporter increase), % at 12.5 µM; 0.3% of 340,000 active; AID 602342, 2012;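 active = mean replicate activation score at least 90 and every replicate individually at or above 90; inconclusive = only one of the two criteria met; inactive = neither criterion met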;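 also: higher luciferase means less miR-122 activity so hits act as miR-122 inhibitors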
EWS-Fli block – EWS/Fli-driven NR0B1 reporter inhibitors, primary screen, A673 cells, NR0B1 luciferase, luminescence, MLPCN library. viability-normalised. inhibition, % at 12.6 µM. 0.67% of 350,000 active. AID 651661, 2012;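 active = mean inhibition of at least 50% after viability correction, with every replicate also passing that limit; inconclusive = mean reaches 50% but only one of two replicates passes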;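 also: firefly luciferase signal divided by Alamar Blue viability fluorescence both relative to DMSO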
INS-1E GSIS act – GLuc luminescence reporter in INS-1E cells, primary screen for activators of glucose-dependent secretion of insulin | 0.61% of 370,000 active | AID 743287, 2014 | activation, % at 16.6 µM | INS-1E GLuc reporter insulin secretion, 2-3 h;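 active = lowest replicate activation of at least 40%, so every replicate reaches that level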;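 also: 0% = median of neutral control wells and 100% = median of IBMX positive control wells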
Active calls of the source: *; ? = inconclusive; . = no result shown; ! = not active in a repeat; [ ] = remark or other dose.

SMILES | HIV Env fusion | C2C12 statin | PAX8 reporter | miR-122 sensor | EWS-Fli block | INS-1E GSIS act
Cc1ccc2c(c1)c(-c1ccccc1)nc1nncn12 | -29 | -3 | 9 | 8 | 7 | 46*
COc1ccc(NC(=O)Nc2ccc3c(c2)CC(=O)N([C@H](C)CO)C[C@@H](C)[C@H](CN(C)Cc2ccc(Oc4ccccc4)cc2)O3)cc1 | 60*[16.7 µM] | 9 | -49 | 5[16.7 µM] | -13 | 2
Cc1ccc(C2/C(=C(/O)c3ccc4c(c3)CC(C)O4)C(=O)C(=O)N2CCCn2ccnc2)cc1 (configuration not stated) | 1 | 19 | -17 | -3 | . | 1
O=c1oc(-c2ccccc2F)nc2scc(-c3ccccc3)c12 | 64* | . | -7 | 7 | -25 | .
COc1ccc(NC(=O)C(Sc2nnc(-c3ccncc3)n2-c2ccccc2C)c2ccccc2)cc1Cl (configuration not stated) | . | . | 115* | -6 | -1 | -20
COC(=O)C1=C(C)N(Cc2cccc(C(F)(F)F)c2)C(=NCc2ccc(C(F)(F)F)cc2)NC1c1cccc(F)c1 (configuration not stated) | 18 | . | 74* | . | 49 | .
CCOc1ccccc1NC(=O)CCC(=O)Nc1ccccc1OCC | -33 | -4 | -9 | -4 | . | .
CC(=O)c1cccc(NC2c3ncccc3C(=O)N2Cc2ccco2)c1 (configuration not stated) | . | -8 | . | -2 | -1 | 50*
C[C@H]1CN([C@@H](C)CO)C(=O)c2cc(NS(=O)(=O)c3ccc(F)cc3)ccc2O[C@@H]1CN(C)S(=O)(=O)c1ccccc1 | -23[16.7 µM] | 20 | 2 | 16[16.7 µM] | 3 | -8
C[C@H](CO)N1C[C@H](C)[C@@H](CN(C)Cc2ccc(Oc3ccccc3)cc2)Oc2ccc(NS(C)(=O)=O)cc2CC1=O | . | 19 | 39 | -1[16.7 µM] | 6 | -5
CCCNC(=O)C[C@@H]1C[C@@H]2c3cc(NC(=O)C4CCC4)ccc3O[C@@H]2[C@@H](CO)O1 | . | -5 | -9 | -6[16.7 µM] | 5 | 0
COc1cccc(CNC23CC4CC(CC(C4)C2)C3)c1OCc1ccccc1 | 62* | -16 | 10 | 8 | 32 | -47
CN(C)CC(=O)Nc1ccc2c(c1)[C@H]1C[C@H](CC(=O)N3CCc4ccccc4C3)O[C@@H](CO)[C@H]1O2 | 0[16.7 µM] | 0 | 2 | -3[16.7 µM] | -5 | -9
CC(C)NC(=O)Nc1ccc2c(c1)C(=O)N([C@@H](C)CO)C[C@H](C)[C@H](CN(C)C(=O)Nc1cccc3ccccc13)O2 | -4[16.7 µM] | 23 | 9 | 1[16.7 µM] | . | 0
COc1cc(C)c(C(C)C)cc1S(=O)(=O)NCCCn1ccnc1 | -122 | 114* | . | 14 | . | .
O=C(Nc1ccc(Cl)cc1)N[C@@H]1CC[C@@H](CCn2cc(-c3ccccc3F)nn2)O[C@@H]1CO | -15[16.7 µM] | 2 | 5 | . | 2 | -17
CC(C)NC(=O)N(C)C[C@@H]1OCCCC[C@H](C)Oc2ccc(NC(=O)Nc3ccc(C(F)(F)F)cc3)cc2C(=O)N([C@@H](C)CO)C[C@@H]1C | -19[16.7 µM] | . | 69* | -5[16.7 µM] | 4 | 8
C[C@@H]1CN([C@H](C)CO)C(=O)c2cc(NS(=O)(=O)c3cn(C)cn3)ccc2O[C@@H](C)CCCCO[C@@H]1CN(C)Cc1ccncc1 | -2[16.7 µM] | . | -15 | 3[16.7 µM] | -3 | 33
CNC[C@H]1Oc2ccc(NC(=O)NC3CCCCC3)cc2CC(=O)N([C@H](C)CO)C[C@H]1C | 3[16.7 µM] | -17 | -6 | 5[16.7 µM] | -4 | -7
CO[C@@H]1CN(C)C(=O)c2cc(NC(=O)C3CCCCC3)ccc2OC[C@H](C)N(Cc2cccnc2)C[C@@H]1C | . | -13 | -6 | 7[16.7 µM] | -9 | -6
COc1ccc(N=Cc2sc(O)c3ccccc23)cc1 | -356 | 180* | -218 | -2 | . | .
CCCC(=O)N(C1CC(C)C(C#N)(C#N)C1(C#N)C#N)N(C)C (configuration not stated) | -56 | . | 68* | . | 14 | 7
COc1ccccc1-c1ccc2c(c1)[C@@H]1[C@@H](CCN1C(=O)C1CCCCC1)[C@@H](CO)N2 | . | -163 | 105* | -16[16.7 µM] | 29 | .
C[C@H]1CN([C@@H](C)CO)C(=O)c2ccccc2-c2ccccc2CO[C@@H]1CN(C)C(=O)c1ccncc1 | . | . | . | . | . | 16
N#C[C@H]1[C@@H](c2ccc(-c3ccccc3F)cc2)[C@@H](CO)N1C(=O)c1ccccn1 | -12[16.7 µM] | -8 | 2 | . | -15 | 3
SMILES | HIV Env fusion | C2C12 statin | PAX8 reporter | miR-122 sensor | EWS-Fli block | INS-1E GSIS act
O=C(C1CCCCC1)N1C[C@H]2[C@@H](c3ccccc31)[C@@H](CO)N2C(=O)c1ccccc1 | . | -11 | -1 | 260*[16.7 µM] | 2 | -6
CC(C)CC(c1nnnn1C1CCCCC1)N1CCN(c2ncccn2)CC1 (configuration not stated) | -18 | -13 | 5 | 68 | . | .
CO[C@H]1CN(C)C(=O)c2cc(NC(=O)Nc3ccccc3F)ccc2OC[C@@H](C)NC[C@@H]1C | . | -10 | . | -13[16.7 µM] | 6 | -1
COc1ccc(S(=O)(=O)N[C@@H]2CC[C@H](CCn3cc(-c4cccc(F)c4)nn3)O[C@H]2CO)cc1 | 4[16.7 µM] | 3 | 13 | . | 9 | -14
COc1ccc(NS(=O)(=O)c2ccc(N3CCCC3)c(NC(=S)Nc3cccc(C)c3C)c2)cc1 | 149* | . | -15 | 21 | . | -11
C[C@@H]1CN([C@@H](C)CO)C(=O)c2cc(NC(=O)Nc3ccc4c(c3)OCO4)ccc2O[C@H]1CN(C)C | . | -1 | -15 | 8[16.7 µM] | -3 | 9
CCOc1cc(C2C(C#N)=C(N)SC(N)=C2C#N)ccc1OCCN1CCOCC1 | 34 | -17 | . | . | . | 82*
Cc1noc(C)c1NC(=O)Nc1ccc2c(c1)CC(=O)N([C@@H](C)CO)C[C@@H](C)[C@H](CN(C)S(=O)(=O)c1ccc(Cl)cc1)O2 | -16[16.7 µM] | 14 | -3 | -4[16.7 µM] | -6 | 10
COc1ccccc1N1CCN(C(=O)c2ccc(Cn3c(=O)[nH]c4ccsc4c3=O)cc2)CC1 | 19 | . | 6 | 118* | -2 | -12
CCCNC(=O)C[C@H]1CC[C@H]2[C@H](COc3ccc(NC(=O)c4cc(F)cc(F)c4)cc3C(=O)N2C)O1 | 6[16.7 µM] | -8 | -4 | 27[16.7 µM] | -3 | 6
C[C@@H]1CCCCO[C@@H](CN(C)C(=O)c2ccccc2)[C@@H](C)CN([C@H](C)CO)C(=O)c2cc(NC(=O)Nc3ccc(C(F)(F)F)cc3)ccc2O1 | 6[16.7 µM] | . | 15 | 1[16.7 µM] | -13 | 9
CCOc1cc(C(=S)N2CCCC2)ccc1O | -23 | 3 | 10 | 1 | -3 | 17
COc1ccc(CN(C)C[C@@H]2OCCCC[C@H](C)Oc3ccc(NC(=O)Nc4ccc(OC)cc4)cc3C(=O)N([C@@H](C)CO)C[C@@H]2C)cc1 | 64*[16.7 µM] | . | -7 | 7[16.7 µM] | 5 | -33
O=C(NCCC1CCCCN1S(=O)(=O)c1ccc(F)cc1)C(=O)NCc1ccncc1 (configuration not stated) | . | 4 | 69* | . | 8 | -3
O=C(Nc1ccc2c(c1)oc1ccccc12)c1ccc2c(c1)OCO2 | -84 | . | . | 10 | . | .
Cc1ccc(NS(=O)(=O)c2cc(C(=O)NCCSc3ccc(C)cc3)ccc2C)cc1 | 97* | 24 | . | 115* | . | .

Assay outcomes (PubChem BioAssay)
